# IL-1B inflam inh = qHTS for Inhibitors of Inflammasome Signaling: IL-1-beta AlphaLISA Primary Screen; THP-1 LPS/ATP IL-1B secretion, AlphaLISA, 16 h; hits give low values; AID 743279, 2014; activity change, % at 57.5 µM; 360,000 tested, 4.7% active; in the data active = activity change below about -50%; inconclusive = mostly about -30% to -49%
#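 THP-1 cells pretreated 1 hr with compounds (up to 57.5 uM final), then stimulated with LPS (250 ng/mL final) plus ATP (1.25 mM final); secreted IL-1B measured by AlphaLISA after 16 hr, decreased signal indicating inhibition.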
# ELG1 DNA repair = qHTS screen for small molecules that inhibit ELG1-dependent DNA repair in human embryonic kidney (HEK293T) cells expressing luciferase-tagged ELG1. HEK293T ELG1-luciferase reporter, luminescence, 16 h; DNA damage induced by 5-fluorouridine. Potency, µM (titrated, usually from 46.1 µM), inactives show top-dose activity change, negative = inhibition, usual class: inhibitors. 330,000 tested, 2.3% active. AID 504467, 2011; also: potency is read from the fitted curve at half-maximal effect; nearly all actives have a fitted effect of over 55% in size
#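 Overnight (16 hr) co-exposure of 2,000 cells/well to 5-fluorouridine and compound at 37 °C preceded detection. Luciferase was quantified via ONE-Glo luminescence; loss of signal denotes inhibition.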
# TDP1 cell CPT = qHTS for Inhibitors of human tyrosyl-DNA phosphodiesterase 1 (TDP1): qHTS in cells in presence of CPT; Potency, µM (series often up to 46.2 µM), without a hit: top-dose activity change, negative = growth inhibition, actives largely listed as inhibitors; 420,000 tested, 12% active; AID 686979, 2013; chicken DT40 Tdp1-/-;hTDP1 cells + 20 nM CPT, ATP luminescence, 48 h; also: potency is read from the fitted curve at half-maximal effect; nearly all actives have a fitted effect of over 55% in size
#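 Chicken DT40 Tdp1-/- cells complemented with human TDP1, 400 cells/well, exposed to compounds plus 20 nM camptothecin for at least 48 h at 37 C; viability read as ATP content by CellTiter-Glo luminescence.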
# DT40 TDP1 no CPT = qHTS for Inhibitors of human tyrosyl-DNA phosphodiesterase 1 (TDP1): qHTS in cells in absence of CPT; 420,000 tested, 15% active; Potency, µM (highest dose often 46.2 µM), without a hit: at the top dose activity change, negative = growth inhibition, most hits filed as inhibitors; DT40 Tdp1-/- hTDP1 cells, no CPT, ATP luminescence, 48 h; also: potency is read from the fitted curve at half-maximal effect; nearly all actives have a fitted effect of over 55% in size
#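 No-CPT arm: Tdp1-/-;hTDP1 DT40 cells (400/well) plus compounds, incubated ≥48 hr at 37 °C. Readout CellTiter-Glo luminescence.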
# Giardia killer = Small Molecules that selectively kill Giardia lamblia: qHTS. Giardia lamblia trophozoite viability. activity change, % at 7.66 µM, hits read low. 340,000 tested, 0.15% active. AID 540267, 2011; in the data active = activity change below about -80%; inconclusive = between about -30% and that limit;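 also: parasites exposed to compound for two days anaerobically before the ATP read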
#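 Viability, read as ATP luminescence: trophozoites at 100 cells/well, compound added, 48 hrs anaerobic at 37 deg C, then 15-30 min room-temperature development before reading.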
# TDP1 block = qHTS Assay for Inhibitors of Tyrosyl-DNA Phosphodiesterase (TDP1). AID 485290, 2010. Potency, µM (series often up to 130 µM), for the others: at the highest dose activity change, negative = inhibition, hits mostly inhibitors. 350,000 tested, 0.28% active. recombinant TDP1, AlphaScreen DNA substrate cleavage; also: potency is read from the fitted curve at half-maximal effect; nearly all actives have a fitted effect of over 40% in size
# Target sequence (Q9NUW8 whole entry, looked up): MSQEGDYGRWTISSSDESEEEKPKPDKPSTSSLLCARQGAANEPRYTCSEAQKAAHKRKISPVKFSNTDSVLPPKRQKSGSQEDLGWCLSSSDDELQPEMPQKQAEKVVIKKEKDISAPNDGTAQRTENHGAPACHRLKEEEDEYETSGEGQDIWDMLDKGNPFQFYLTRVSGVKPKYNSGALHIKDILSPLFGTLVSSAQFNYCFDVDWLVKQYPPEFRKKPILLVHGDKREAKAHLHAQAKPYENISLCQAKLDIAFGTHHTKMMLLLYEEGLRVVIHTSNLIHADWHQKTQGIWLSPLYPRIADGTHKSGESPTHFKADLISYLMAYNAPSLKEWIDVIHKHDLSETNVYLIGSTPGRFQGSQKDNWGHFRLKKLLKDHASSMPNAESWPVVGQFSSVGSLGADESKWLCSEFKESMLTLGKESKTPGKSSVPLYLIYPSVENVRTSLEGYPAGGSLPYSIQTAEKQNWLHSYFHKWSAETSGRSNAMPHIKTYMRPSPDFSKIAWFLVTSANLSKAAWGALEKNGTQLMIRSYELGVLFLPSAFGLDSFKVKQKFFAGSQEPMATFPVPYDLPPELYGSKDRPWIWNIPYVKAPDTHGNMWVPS
#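 AlphaScreen read-out: signal falls as enzyme removes the 3' tyrosine-FITC from a 5'-biotinylated DNA oligo (15 nM, 5 min, RT). Enzyme was E. coli-made recombinant Tdp1 at 1 nM, exposed to compound for 15 min beforehand; beads 10 ug/ml, 10 min.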
# Numbers without * were called inactive; ? = inconclusive; . = no result given; [ ] = dose if it differs, or a comment. Most compounds without a hit are left out; they make up all but 19% or so of the library. Unless noted, calls follow the shape of the dose curve; as a rule, active = well fitted curve in the direction sought with a large enough effect; inconclusive = small, poorly fitted or top-dose-only effect, or another doubt; inactive = no such curve, though single readings can be large; an effect the other way counts as inactive or inconclusive. % is scaled to controls: 0 for no effect and ±100 for the full control effect.
SMILES,IL-1B inflam inh,ELG1 DNA repair,TDP1 cell CPT,DT40 TDP1 no CPT,Giardia killer,TDP1 block
COCCCNC(=O)Cn1cnc2c(NCc3ccccc3)ncnc21,4,9%,5%,2%,-1,1%[56.1 µM]
CC(C)CCn1cnc2c(oc3nc4c(cc32)CCCC4)c1=O,?,?,?,21µM*,?,0%
CC(C)C[C@H]1CN([C@@H](CC(C)C)CN2CCCC2CN2C(=S)NC[C@@H]2Cc2ccccc2)C(=S)N1CCc1ccccc1 (stereo partly specified),12,.,?,?,.,.
COc1cccc(-c2nn(-c3ccccc3)cc2CN2CCCO2)c1,-17,?,12%,-19%,-7,1%
S=C(NNc1ccnc2cc(Cl)ccc12)Nc1ccc(Cl)cc1Cl,-86*,21µM*,4.6µM*,3.7µM*,-13,.
COc1cccc(CC2(CO)CCN(C(=O)NC3CCCCC3)CC2)c1,18,?,23µM*,-28%,8,-4%
CN(C=O)c1cc([N+](=O)[O-])ccc1OCc1ccccc1,4,.,-25%,?,11,.
Cn1ncc(N=Cc2ccccc2)c1C(=O)Nc1cccc(Cl)c1,4,?,?,18µM*,1,6%
Fc1cnc(N/N=C/c2ccc(-c3ccc(Br)cc3)o2)nc1N1CCOCC1,50,12µM*,11%,3%,-20,8%
CC1Oc2ccccc2N(CC(=O)N2CCCC2)C1=O (stereo unspecified),-4,10%,-2%,-1%,-9,4%
c1ccc(-c2nnc(-c3ccccc3)c(-c3c[nH]c4ccccc34)n2)cc1,-7,-6%,?,?,3,5%
CCCN(CCC)S(=O)(=O)c1cccc(-c2csc(C)n2)c1,-55*,0%,?,18µM*,25,.
O=C(Nc1ccc(N2CCN(C(=O)c3ccccc3)CC2)cc1)c1ccc2c(c1)OCO2,-78*,?,15µM*,18µM*,5,2%
CC1Cc2ccccc2N1CC(=O)Nc1cc(S(=O)(=O)N2CCOCC2)ccc1Cl (stereo unspecified),-5,.,?,23µM*,.,.
Cc1ccc2cc(CN(Cc3ccco3)C(=O)C3CCCCC3)c(=O)[nH]c2c1C,-7,?,?,?,5,7%
Clc1ccc(-n2ncc3c(NCc4ccco4)ncnc32)cc1,0,-7%,?,15µM*,-21,3%
Cc1ccc2c(CNCc3ccc(C)o3)c(C(=O)O)n(Cc3ccc(F)cc3)c2c1,.,.,?,16µM*,.,0%
O=C(CC(CC(=O)c1ccc(Br)cc1)c1cccnc1)c1ccc(Br)cc1,10,-27%,15µM*,15µM*,-6,.
Cc1ccc(S(=O)Cc2ccc(C(=O)NC3CCCCCC3)o2)cc1 (stereo unspecified),.,.,?,16µM*,.,2%
Cc1ccc2nc(-c3ccc(C)c(NC(=O)COc4ccccc4Cl)c3)oc2c1,.,.,-27%,12%,.,.
COC(=O)Cn1c(=O)c2cccn2c2ccc(F)cc21,.,.,-19%,-18%,.,3%
CC(=O)c1sc(NC(=O)C2(F)C(F)(F)C(F)(F)C(F)(F)C(F)(F)C2(F)F)nc1C,-88*,?,4.1µM*,5.8µM*,0,6%
CCN(C(=O)Cn1c(=O)n(Cc2ccccc2)c(=O)c2ccccc21)c1cccc(C)c1,-24,-6%,-11%,?,6,5%
COc1cc(-c2nc(-c3ccc4c(c3)[nH]c(=O)n4C)no2)cc(OC)c1OC,.,.,-16%,-14%,.,9%
O=Cc1cc(Cl)ccc1OCCN1CCC(Cc2ccccc2)CC1,-93*,-10%,?,16µM*,-5,5%
COc1ccc(CNC(=O)c2cnc(N3CCCC3)nc2C)c(OC)c1,.,.,4%,-5%,.,4%
